Compound activity as filed in PubChem BioAssay.
EP2 antag – inhibitors of human EP2 prostaglandin E2 receptor | P43116 | C6 glioma cells expressing human EP2, cAMP TR-FRET; cells stimulated with saturating PGE2 | inhibition, % at 25 µM | 260,000 compounds, 0.52% hits | AID 1422;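 active = percent inhibition above 40 after rounding to a whole number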;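 also: rat C6 glioma host cells with rolipram phosphodiesterase inhibitor present; the protocol text gives 20 µM as final concentration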
Target sequence (P43116 whole entry, looked up): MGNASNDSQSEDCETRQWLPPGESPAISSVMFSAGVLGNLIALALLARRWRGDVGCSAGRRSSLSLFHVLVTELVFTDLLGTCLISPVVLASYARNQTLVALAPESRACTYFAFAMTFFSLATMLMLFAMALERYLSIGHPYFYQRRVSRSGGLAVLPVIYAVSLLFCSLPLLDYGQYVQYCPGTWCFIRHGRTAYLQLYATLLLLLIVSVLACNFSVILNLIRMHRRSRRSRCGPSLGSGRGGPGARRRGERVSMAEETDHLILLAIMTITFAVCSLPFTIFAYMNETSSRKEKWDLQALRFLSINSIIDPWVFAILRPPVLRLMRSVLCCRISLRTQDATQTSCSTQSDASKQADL
EP2 modulator – EP2 receptor (human) modulation | 260,000 compounds, 0.83% hits | EP2-expressing cells, cAMP HTRF FRET, PGE2 co-stimulation | induction, % at 25 µM | P43116;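 active = compounds whose cAMP rise, as percent of the full-agonist control response, exceeds 60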;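 also: rat C6 glioma line stably carrying human EP2 under a CMV promoter; the protocol text gives 20 µM as final concentration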
Furin inhibitor – blocks human furin protease activity; inhibition, % at 20 µM or 30 µM; purified furin, fluorogenic substrate cleavage; 220,000 compounds, 0.061% hits; P09958; in the data active = inhibition above about 25%
m-calpain inh – inhibitors of pig calpain II; purified calpain II, fluorogenic peptide substrate, 30 min; 220,000 compounds, 0.37% hits; AID 1236; inhibition, % at 16 µM;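 active = inhibition above about 50%, limit read from the data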
HMGR II inh – inhibitors of class II HMG-CoA reductase from Enterococcus faecalis; purified E. faecalis HMGR, NADPH absorbance 340 nm kinetic; inhibition, % at 10 µM; 190,000 compounds, 0.41% hits; AID 1066;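 active = inhibition above a set limit, the median over all tested compounds plus 3 SD, cut at about 9.5% in these data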;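 also: enzyme runs in reverse so mevalonate oxidation gives rising NADPH absorbance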
Numbers stand for hits; 0 = inactive; - = not tested or not shown; ! = not active in a repeat. This is a sample that favours compounds with a hit; in the whole collection about 1.9% have one here.

SMILES | EP2 antag | EP2 modulator | Furin inhibitor | m-calpain inh | HMGR II inh
CC1=CN2C(=N)/C(=C/c3ccc([N+](=O)[O-])o3)C(=O)N=C2S1 | 104.3 | 0 | 0 | 0 | 0
Cc1ccc(S(=O)(=O)N2CCCC2C(=O)O)cc1 (stereo not drawn) | 0 | 0 | 0 | 0 | 0
CCCn1nnc(NC(=O)COc2cc(C)cc(C)c2)n1 | 0 | 0 | - | - | -
O=C(Cn1cc(C(=O)c2ccco2)c2ccccc21)Nc1ccccc1 | 0 | 0 | 0 | 61 | 0
CCCC1=C(C(=O)OCC)C(c2ccco2)C(C#N)=C(N)O1 (stereo not drawn) | 0 | 0 | 0 | 0 | 0
CCCNC(=O)COC(=O)CCC(=O)c1ccc(F)cc1 | 0 | 0 | 0 | 0 | 0
CCC(=O)OCCn1c(=O)c2cc3c(=O)n(CCOC(=O)CC)c(=O)c3cc2c1=O | 95 | 0 | 0 | 0 | 0
Cc1nnc2n(Cc3ccccc3)c(=O)c3c4c(sc3n12)COC(C(C)C)C4 (stereo not drawn) | 0 | 64 | 0 | 0 | 0
O=C(C[N+]12CN3CN(CN(C3)C1)C2)c1ccc(-c2ccccc2)cc1 | 58 | 0 | - | - | -
Cc1ccc(N(C(=O)Cc2cccs2)C(C(=O)NC2CCCC2)c2cccs2)cc1 (stereo not drawn) | 0 | 80 | - | - | -
CC1(C)Cc2c(C#N)c(NCc3ccco3)nc(-c3ccco3)c2CO1 | 0 | 0 | 0 | 0 | 12
O=C(C1CCC(=O)N1Cc1ccccc1Cl)N1CCN(c2cccc(Cl)c2)CC1 (stereo not drawn) | 69.1 | - | 0 | - | 0
C[N+]1([C@H](CO)Cc2c[nH]c3ccccc23)Cc2ccccc2C1 | 50 | 0 | - | - | -
CCCCC[C@H](O)/C=C/[C@@H]1[C@@H](C/C=C\CCCC(=O)O)[C@H]2CO[C@@H]1C2 | 0 | 98 | 0 | 0 | 11
COc1ccc2c(c1)cc(C)c1nn(CC(N)=O)c(=O)n12 | 0 | 84.0 | - | - | -
Oc1ccc2ccccc2c1CN(Cc1c(O)ccc2ccccc12)C1CCCCC1 | 55 | 0 | - | - | -
CC(=O)N1CCN(c2ccc(NC(=O)COc3ccc(Cl)c(C)c3)cc2)CC1 | 0 | 0 | - | - | -
O=C(Nc1nccs1)c1cn(-c2ccccc2)nc1-c1ccncc1 | 0 | 0 | 0 | 0 | 0
COc1nc(C)ccc1-c1noc(-c2ccc(C)cc2)n1 | 0 | 0 | - | - | -
CCOC(=O)C1=C(CNCCc2ccc(Cl)cc2)NC(=O)NC1c1ccc2c(c1)OCO2 (stereo not drawn) | 0 | 0 | 0 | 53.1 | 0
CCS(=O)(=O)NCC(c1cccnc1)N1CCN(c2ccccc2)CC1 (stereo not drawn) | 0 | 0 | 0 | 0 | 0
O=C1OC(c2ccc(O)c(-c3ccccc3)c2)(c2ccc(O)c(-c3ccccc3)c2)c2c(Cl)c(Cl)c(Cl)c(Cl)c21 | 47 | 0 | - | - | -
COc1cc(S(=O)(=O)Nc2ncccc2C)c(OC)cc1Cl | 0 | 0 | 28.5 | 0 | 0
COc1cccc2cc(C(C)=O)oc12 | 0 | 0 | 0 | 0 | 0
CCOC(=O)c1sc(N2C(=O)C(=O)/C(=C(\O)c3ccc(OC)cc3C)C2c2cccnc2)nc1C (stereo not drawn) | 54 | 0 | - | - | -
SMILES | EP2 antag | EP2 modulator | Furin inhibitor | m-calpain inh | HMGR II inh
O[C@@H](c1cc(C(F)(F)F)nc2c(Cl)cc(Cl)cc12)[C@@H]1CCCCN1 | 58.2 | 0 | - | - | -
COc1ccc(CNc2ccc([N+](=O)[O-])cc2C)cc1 | 0 | 0 | 0 | 82 | -
O=C(O)C1=CC(=C(c2ccc(O)c(C(=O)O)c2)c2ccc(O)c(C(=O)O)c2)C=CC1=O | 0 | 0 | - | - | -
CC1Cc2ccccc2N1C(=O)CSc1nnc(-c2ccccc2N)n1C (stereo not drawn) | 0 | 0 | - | - | -
CCOC(=O)CSc1ccc(C(=O)Nc2ccc(Cl)cc2)cn1 | 41.0 | 0 | 0 | 0 | 0
Cc1cc(N2CCCC2)c2ccccc2n1 | 0 | 0 | - | - | -
CC(=O)NC1(c2ccc(F)cc2)CCN(CC(=O)N2CCOCC2)CC1 | - | 0 | - | - | -
CCN1/C(=C/c2ccc3cccc(C)c3[n+]2CC)Sc2ccccc21 | 62.5! | 0 | 0 | 0 | 0
Nc1nc(SCC(=O)C2CCC(Br)CC2)c2[nH]cnc2n1 (stereo not drawn) | 48.9 | 0 | - | - | -
CSc1ccc(-c2nnn(Cc3ccc(Br)cc3)n2)cc1 | 43.0 | 0 | 0 | 0 | 0
O=C(NC(=S)N1CCCc2ccccc21)c1ccco1 | 0 | 0 | 0 | 0 | 0
CCOC(=O)c1cc(C(=O)c2cccs2)n2ccc(C(C)=O)cc12 | 0 | 64.4 | 0 | 0 | 0
CCn1c(=S)[nH]c2scc(-c3cccs3)c2c1=O | 70 | 0 | 0 | 0 | 0
c1coc(Cn2nnnc2CN2CCN(Cc3ccc4c(c3)OCO4)CC2)c1 | 0 | 0 | - | - | -
Cc1ccc(C)c2[nH]c(=O)c(C(c3nnnn3C3CCCC3)N3CCc4ccccc43)cc12 (stereo not drawn) | 0 | 101 | - | - | -
Cc1ccccc1Cn1cc(/C=N/n2cnnc2)c2ccccc21 | 0 | 63.7 | 0 | 0 | 0
COc1ccc(Cl)cc1N(C(=O)c1ccco1)C(C(=O)NC1CCCC1)c1cccs1 (stereo not drawn) | 0 | 0 | - | - | -
N#C/C(=C\Nc1ccccc1O)c1nc2ccccc2o1 | 54.2 | 0 | 0 | 0 | 0
COc1ccc(CN2CCC(CO)C2)cc1Cc1c(C)noc1C (stereo not drawn) | 0 | 0 | - | - | -
O=C(Nc1nc(-c2nc3ccccc3s2)cs1)C1COc2ccccc2O1 (stereo not drawn) | 42 | 0 | 0 | 0 | 0
CCOC(=O)C1CCN(C(=O)c2c(-c3ccccc3)noc2C)CC1 | 0 | 0 | 0 | 0 | 14.2
CCN1CCS/C1=C/C=C/C1=[N+](CC)CCS1 | 0 | 0 | 38.3 | 0 | 0
CC(=O)Nc1ccc(N2CCCCC2)c(C(=O)Nc2cccc(C)c2)c1 | 0 | 62.1 | 0 | 0 | 0
Cc1ccc(-c2nc3cc(N)ccc3o2)c(C)c1 | 41.3 | 0 | 0 | 0 | 0
Cc1cccc(/C=C2/S/C(=N/N=C3\CC4CCC3(C)C4(C)C)NC2=O)c1 (stereo not drawn) | 0 | 0 | 31.1 | 0 | 0
SMILES | EP2 antag | EP2 modulator | Furin inhibitor | m-calpain inh | HMGR II inh
CN1C[C@H](c2ccccc2)C(O)([C@]2(c3ccccc3)CN(C)C[C@H](c3ccccc3)C2=O)[C@H](c2ccccc2)C1 (stereo partly drawn) | 39.7 | 0 | - | - | -
CN1CCC[C@H](C(=O)OCC(=O)[C@]2(O)CC[C@@H]3[C@H]4CCC5=CC(=O)CC[C@@]5(C)[C@@H]4[C@@H](O)C[C@]32C)C1 | 53 | 0 | - | - | -
CCOC(=O)CSc1nc(C)c2cc(C)c(C)cc2n1 | 0 | 0 | 0 | 0 | 13
Cc1[nH]c2ccccc2c1/C=N/NC(=S)NCc1ccccc1 | 0 | 0 | 0 | 64.2 | 0
COC(=O)Cn1cc(CN2CCC(O)(c3ccccc3OC)CC2)c2ccccc21 | 0 | 0 | - | - | -
COc1ccc2cc(CN(CC3CCCO3)C(c3nnnn3C3CCCC3)C(C)C)c(=O)[nH]c2c1 (stereo not drawn) | 0 | 0 | - | - | -
O=C(C1Cc2ccccc2CN1S(=O)(=O)c1cccs1)N1CCCCCC1 (stereo not drawn) | 0 | 0 | 0 | 0 | 0
COc1ccccc1-n1c(SCC(=O)NC2CCCC2)nnc1-c1ccncc1 | 0 | 0 | - | - | -
COc1cc(OC)cc(-c2nnc(SCC(=O)NCc3ccccc3)o2)c1 | 0 | 0 | - | - | -
Cc1cc(=O)[nH]c(N/N=C/c2ccc(N(C)C)cc2)n1 | 0 | 0 | 0 | 0 | 13.6
CCOC(=O)Cn1nnnc1CN(Cc1ccccc1)Cc1cc2c(C)cc(C)cc2[nH]c1=O | 0 | 65 | - | - | -
CCOC(=O)c1nc(NCCc2ccccc2)sc1C | 0 | 0 | 0 | 0 | 11
CN(C)/C=C/c1onc(-c2c(Cl)cccc2Cl)c1C#N | 0 | 0 | 0 | 0 | 0
COc1cccc(-c2nnc(NC(=O)c3cnc(C(C)(C)C)nc3)s2)c1OC | 0 | 0 | - | - | -
COCCn1c(SCc2ccccc2F)nc2ccccc2c1=O | 0 | 0 | 0 | 51 | 0
